These results are taken from the supplement of paper PMC12669032.

Unmarked numbers belong to inactive results.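 Rule for the calls: active = AUC reduced over 20% with Padj below 0.05 in at least 2 of 3 replicates; inactive = otherwise.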

Holding throughout (test): growth AUC relative to DMSO control (median of replicates) (fraction); higher = more growth (less inhibition), active = hit call of the paper
Conditions in all cases: 20 µM; 24 h

In assay [1] the test system is Akkermansia muciniphila. The essentials:
(§1)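 OD600 was recorded every hour for 24 h in anaerobic monocultures of gut bacteria kept at 37 °C in mGAM, seeded at OD600 0.05 and given 20 µM compound in 1% DMSO. The area under each growth curve was scaled to the plate median of solvent-only wells, or to row and column medians for the industrial chemical plate. Before this step, the minimum OD was set to 0. Reported values are medians of three biological replicates run on separate days.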

Assay [2] concerns Bacteroides caccae. The essentials: as §1
Assay [3] deals with Bacteroides clarus. In a few lines:
as §1

Assay [4] deals with Bacteroides dorei. The essentials:
as §1

Assay [5] deals with Bacteroides stercoris. The essentials: as §1
In assay [6] the test system is Bacteroides thetaiotaomicron. In a few lines: as §1
Assay [7] relates to Bacteroides uniformis. In a few lines:
as §1

For assay [8], the system named is Bifidobacterium longum subsp. longum. In a few lines:
as §1

For assay [9], the system named is Clostridium difficile. The essentials:
as §1

The test system of assay [10] is Collinsella aerofaciens. The essentials:
as §1

`COc1cc(OC)nc(NC(=O)[N-]S(=O)(=O)c2ncccc2OCC(F)(F)F)n1.[Na+]`: the “growth AUC” value is 1.07 in [1]; 0.973 in [2]; 0.982 in assay [3]; 0.995 in assay [4]; 0.888 in assay [5]; 0.77 (active) in [6]. Besides, the “growth AUC” value was 1.02 in assay [7], 1.07 in [8], 1 in assay [9] and 1 in assay [10].

Regarding `CC1CCCCC1NC(=O)Nc1ccccc1` (mixture of isomers), the “growth AUC” value was 0.952 in [1]; 1 in [2]; 0.967 in [3]; 0.993 in [4]; 0.973 in [5]; 0.969 in assay [6]. The “growth AUC” value in [7] is 0.959; in assay [8], 0.898; in assay [9], 1.01; in assay [10], 0.976.

As for `COP(=O)(OC)OC1=C(Cl)C2C=CCC12` (stereo not given), the “growth AUC” value in assay [1] was 1.03; in [2], 0.928; in [3] it was 0.995; in assay [4] it was 1; in [5], 1.42; in assay [6], 1.02. In addition, the “growth AUC” value in assay [7] is 1.02; in assay [8] it was 1.01; in assay [9] it was 1; in [10], 0.964.

In the case of `Fc1ccc(C2(Cn3cncn3)OC2c2ccccc2Cl)cc1` (stereo not given), the “growth AUC” value in assay [1] is 0.955; in assay [2] it was 1.01; in [3], 0.93; in [4] it was 0.956; in assay [5], 1.02; in [6] it was 0.941. The “growth AUC” value in [7] was 0.953; in assay [8], 0.935; in assay [9] it was 0.995; in [10] it was 0.99.

For the molecule `COc1cc(C)c(C(=O)c2c(OC)ccc(Br)c2C)c(OC)c1OC`, the “growth AUC” value in assay [1] is 1.05; in assay [2], 1; in assay [3], 0.959; in assay [4] it was 0.992; in [5], 0.958; in assay [6] it was 0.951. Moreover, the “growth AUC” value in assay [7] is 0.91; in assay [8], 0.885; in assay [9], 1.03; in assay [10], 0.956.

On to `CC(C)N1C(=O)N(c2ccccc2)CSC1=NC(C)(C)C`, for which the “growth AUC” value in [1] is 0.893; in [2], 0.957; in [3] it was 0.902; in [4], 0.946; in [5], 0.977; in assay [6] it was 0.927. For the same molecule, the “growth AUC” value is 0.981 in assay [7], 0.99 in assay [8], 1.02 in assay [9] and 0.971 in assay [10].

`Nc1ccc(Cl)cc1`: the “growth AUC” value in assay [1] is 1.01; in assay [2], 1.03; in [3] it was 1.02; in assay [4], 1; in assay [5] it was 1.03; in assay [6] it was 1.05. Also, the “growth AUC” value in assay [7] is 1.02; in assay [8] it was 1.04; in [9], 1; in assay [10], 0.972.

As to `COc1cc(OC)nc(NC(=O)NS(=O)(=O)c2ncccc2C(F)(F)F)n1`, the “growth AUC” value is 0.985 in assay [1]; 1.02 in assay [2]; 0.977 in assay [3]; 0.991 in assay [4]; 0.908 in [5]; 1.02 in assay [6]. Besides, the “growth AUC” value in assay [7] is 1.02; in [8] it was 1; in assay [9] it was 1.02; in assay [10] it was 0.972.

For `O=C1OCC2C1C1(Cl)C(Cl)=C(Cl)C2(Cl)C1(Cl)Cl` (stereo not given), the “growth AUC” value is 1.09 in [1]; 0.965 in assay [2]; 0.991 in assay [3]; 0.987 in assay [4]; 0.871 in assay [5]; 1.04 in assay [6]. For the same molecule, the “growth AUC” value in [7] is 1.01; in assay [8], 1.06; in assay [9], 0.987; in assay [10], 0.926.

Consider `CCc1ccc(C(=O)NN(C(=O)c2cc(C)cc(C)c2)C(C)(C)C)cc1`, for which the “growth AUC” value in assay [1] was 0.924; in assay [2] it was 1.03; in assay [3], 0.993; in [4], 0.987; in assay [5], 0.875; in [6], 0.976. Besides, the “growth AUC” value in assay [7] is 0.955; in assay [8], 0.911; in assay [9], 0.965; in [10], 1.
